Data published in PubChem BioAssay AID2315 (National Center for Advancing Translational Sciences (NCATS), 2010).
Among all 290,000 compounds or so, about 27,000 (9.3%) were called active. This is one part of a sample in which actives are shown more often than they occur. Values without a mark were called inactive. No stated cut-off is given here; in the data, active means inhibition mostly above about 28% (no sharp cut-off); inactive means mostly below about 43%.

Experiment: A qHTS for Small Molecule Inhibitors of Shiga Toxin; further: 0% is about no effect
Conditions: Vero cells, Shiga toxin protein synthesis inhibition reporter; at 38.7 µM, stronger effect = higher value

Compound	inhibition
Cc1cc(NC(=O)CN2CCCCC2C)nc2c1c(=O)oc1ccccc12 (stereo unspecified)	-0.755%
Cc1cccc(C)c1NC(=O)COC(=O)c1ccccc1O	-4.8%
C=CCNC(=O)c1ccc2c3n(nc2c1)-c1ccc(C)cc1CO3	83.8% (active)
CCc1ccc(-c2cc(C(=O)NCc3ccco3)c3ccccc3n2)s1	41.4%
CCN(CC)S(=O)(=O)c1ccc(N2CCOCC2)c(NC(=O)C2CSC3(C)CCC(=O)N23)c1 (stereo unspecified)	-6.24%
Cc1ccc(OCC(=O)NCCCNC(=O)c2cccnc2)cc1C	-10.2%
COCCCNC(=O)C1CC(=O)N(CCc2ccc(F)cc2)C1 (stereo unspecified)	-8.38%
O=C(Nc1ccccc1N1CCCCC1)c1ccc2nccnc2c1	-14.9%
CCNC(=O)COC(=O)CCNC(=O)c1cccc(C)c1	43.3%
CC(C)c1ccc(NC(=O)C2CCCN(S(=O)(=O)c3cccnc3)C2)cc1 (stereo unspecified)	-4.38%
NC(=O)C1CCN(C(=O)COc2cccc3cccnc23)CC1	33.9%
Cc1ccccc1CC1(CO)CCCN(C(=O)c2cc(-c3ccccc3)no2)C1 (stereo unspecified)	51%
O=C(N/N=C\c1cccc(Br)c1)c1ccccc1-n1cccc1	14.5%
O=C(NCC1CCCO1)c1cc(-c2ccccc2)nc2ccccc12 (stereo unspecified)	15%
COC(=O)/C(NC(C)=O)=C(\C)c1ccc(Cl)cc1	-4.26%
Cc1ccc(SCC(=O)Nc2ccc3c(c2)OCCO3)cc1	77.1% (active)
Cc1ccc(Cn2c(C)c3cnn(CC(=O)NCc4ccccn4)c(=O)c3c2C)cc1	-6.49%
O=C(NCCCn1ccnc1)c1cc(-c2ccccc2)on1	146% (active)
O=C(Nc1ccccc1N1CCCCC1)c1cccc(F)c1	16.3%
CC(=O)N1c2ccc(S(=O)(=O)N(C)CC(=O)N(C)Cc3ccccc3)cc2CC1C (stereo unspecified)	-1.97%
CN(C(=O)CN1C(=O)S/C(=C\c2ccccc2F)C1=O)C1CCS(=O)(=O)C1 (stereo unspecified)	-0.834%
Cc1nn(CC(=O)Nc2nc3ccccc3s2)c(C)c1[N+](=O)[O-]	26.1%
O=C(Nc1cccc(F)c1)[C@@H]1CCCN1	3.23%
Cc1[nH]n(-c2ccc(Cl)cc2)c(=O)c1/C=N/n1c(C)nc2ccccc2c1=O	38.2%
CCc1ccc(N2CC(C(=O)N3CCCCCC3)CC2=O)cc1 (stereo unspecified)	16%
O=C(Nc1ccc(Cl)cc1)Nc1ccc(Oc2cccnc2)nc1	51.4% (active)
